Results as given in publication PMC4552634, “A New Set of Chemical Starting Points with Plasmodium falciparum Transmission-Blocking Potential for Antimalarial Drug Discovery” (PLoS ONE, 2015).
In all, about 13,000 compounds went through this assay and about 3,200 (25%) showed an effect of 50% or more. This is one part of the list.

test system: P. falciparum stage V gametocytes; design: BacTiter-Glo ATP luminescence viability of purified stage V gametocytes in 384-well plates, per cent inhibition versus DMSO; conditions: 48 h, 5 µM; inhibitor

Compound | % Inhibition
CC(C)CCNC(=O)C1Cc2c([nH]c3cc(Br)ccc23)C2(CCN(CCc3ccccc3)CC2)N1 (stereo not shown) [TCMDC-141259] | -3.364%
NC(=O)c1ccccc1OCC(=O)Nc1cccc(-c2ccc(-c3nc4ccc(C(F)(F)F)cc4[nH]3)cc2)c1 [TCMDC-132132] | -3.438%
CCOc1ccc(C=CC(=O)Nc2ccc3nc(N4CCN(C)CC4)cc(C)c3c2)cc1OC [TCMDC-125866] | -25.94%
O=C(Nc1ccccc1)N(Cc1ccccc1-c1cccc(CNCCc2ccccc2)c1)C1CCN(Cc2ccccc2)CC1 [TCMDC-140580] | 102.3%
O=[N+]([O-])c1cccc(NC(=S)N2CCCN(Cc3ccc(F)cc3F)CC2)c1 [TCMDC-141015] | 78.9%
COc1cc(F)c2nccc([C@@H](O)CN3CCC(NCc4nc5c(F)cccc5[nH]4)CC3)c2c1 [TCMDC-140970] | -8.506%
CNCCCNCc1ccc(-c2ccc(F)c(Cl)c2)o1 [TCMDC-125237] | 65.13%
Nc1nc(N)c2c(ccc3[nH]c(-c4ccccc4Cl)nc32)n1 [TCMDC-137840] | 117.2%
CCCCCc1ccc(NC(=O)Nc2ccc(Cn3ncc(N4CCCNCC4)c(Cl)c3=O)cc2)cc1 [TCMDC-133312] | -21.48%
COc1ccc2ncc(F)c(CCN3CC[C@@H](CNCc4nc5c(cc4C)SCC(=O)N5)C3)c2n1 [TCMDC-136056] | 97.91%
O=C(O[C@@H]1CN[C@H](C#Cc2cc3c(Nc4ccc5c(cnn5Cc5ccccc5)c4)ncnc3s2)C1)N1CCCC1 [TCMDC-135376] | 21.76%
CC(=O)c1sc(NC(=O)Nc2ccc(C)cc2C)nc1C [TCMDC-124895] | -9.928%
CC(=O)Nc1ccc(C(=O)Nc2cccc(-c3ccc(-c4nc5cc(C(F)(F)F)ccc5[nH]4)s3)c2)cn1 [TCMDC-136825] | 32.63%
Clc1cc(Nc2ncnc3sc(C#C[C@H]4CCCN4)cc23)ccc1OCc1cccnc1Cl [TCMDC-134849] | 8.343%
COc1ccccc1N1CCN(Cc2c(O)ccc3cc(Br)ccc23)CC1 [TCMDC-123565] | 17.32%
CCCc1ccccc1OCC(O)CN(C1CCCC1)C1CCCC1 (stereo not drawn) [TCMDC-131423] | -5.815%
Cc1ccc(NC(=O)c2cc([N+](=O)[O-])ccc2NCc2cccnc2)cc1Cl [TCMDC-124571] | 7.674%
COc1cc(NC(=O)/C=C/c2cc(F)cc(F)c2F)cc(OCCN2CCC3(CC2)OCCO3)c1 [TCMDC-140933] | -20.54%
CN1CCC(N2CCN(Cc3ccc(-c4ccc(-c5nc6ccccc6[nH]5)s4)cc3)CC2)CC1 [TCMDC-133851] | 67.23%
